# Values joined by “and” are separate entries in the source; they are usually repeats but may differ in a detail not shown here. Identical values can stand only once. Inconclusive results are not listed. Where a call stands in place of a potency, no number is given. More than one record can exist for a structure, and the calls need not agree. Active and inactive are the calls of the source. Calls follow the shape of the dose curve; as a rule, active = well fitted curve in the direction sought with a large enough effect in the repeat runs; inconclusive = weak or mixed curves; inactive = no such curve, though single readings can be large; an effect the other way counts as inactive or inconclusive.
# How the values were obtained:
# [1] = Human pregnane X receptor (PXR) small molecule agonists, qHTS cell viability counter screen (AID 1346977); also: nearly all actives have a fitted effect of over 50% in size; also: potency is read from the fitted curve at half-maximal effect
# In short: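 PXR-Luc HepG2 cells in medium with 5% charcoal-stripped FBS were pre-incubated 5hr, then exposed to compounds for 24hr at 37C. Viability was read in the same wells by CellTiter-Fluor fluorescence, reagent added after 23hr with a 1hr incubation.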
# [2] = Caspase-3/7 induction in HepG2 cells by small molecules, qHTS assay (AID 1346978); also: nearly all actives have a fitted effect of over 15% in size; also: potency is read from the fitted curve at half-maximal effect
# In short: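 Wild-type HepG2 cells, 2,000/well, settled 5 hr at 37 C and 5% CO2, then compound-treated for 17 hr; caspase-3/7 activity read by luminescent Caspase-Glo 3/7 after 30 min at room temperature.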
# [3] = Caspase-3/7 induction in CHO-K1 cells by small molecules, qHTS cell viability counter screen (AID 1346979); also: nearly all actives have a fitted effect of over 35% in size; also: potency is read from the fitted curve at half-maximal effect
# In short: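 Wild-type CHO-K1 cells were seeded at 1,500 per well, rested 5hr at 37 C, then exposed to compounds in DMSO. After 16hr, CellTiter-Fluor reagent was added and fluorescence read 1hr later as the viability measure.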
# [4] = Caspase-3/7 induction in CHO-K1 cells by small molecules, qHTS assay (AID 1346980); also: nearly all actives have a fitted effect of over 15% in size; also: potency is read from the fitted curve at half-maximal effect
# In short: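 Wild-type CHO-K1 cells exposed to compounds for 17hr at 37 C, 5% CO2. Caspase-3/7 activity then measured by Caspase-Glo 3/7 luminescence after 30min at room temperature.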
# [5] = Caspase-3/7 induction in HepG2 cells by small molecules, qHTS cell viability counter screen (AID 1346981); also: nearly all actives have a fitted effect of over 30% in size; also: potency is read from the fitted curve at half-maximal effect
# In short: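 Wild-type HepG2 cells (2,000/well) were allowed to settle for 5 hr at 37 C, 5% CO2, then dosed with compounds in DMSO by pin transfer. After 16 hr at 37 C, CellTiter-Fluor was added and fluorescence read 1 hr later.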
# [6] = molecular target: Nuclear receptor subfamily 1 group I member 2 (Homo sapiens) (UniProt O75469); assay: Human pregnane X receptor (PXR) small molecule agonists, qHTS assay (AID 1346982); also: nearly all actives have a fitted effect of over 35% in size; also: potency is read from the fitted curve at half-maximal effect
# Nuclear receptor subfamily 1 group I member 2 (Homo sapiens), sequence (O75469 whole entry, looked up): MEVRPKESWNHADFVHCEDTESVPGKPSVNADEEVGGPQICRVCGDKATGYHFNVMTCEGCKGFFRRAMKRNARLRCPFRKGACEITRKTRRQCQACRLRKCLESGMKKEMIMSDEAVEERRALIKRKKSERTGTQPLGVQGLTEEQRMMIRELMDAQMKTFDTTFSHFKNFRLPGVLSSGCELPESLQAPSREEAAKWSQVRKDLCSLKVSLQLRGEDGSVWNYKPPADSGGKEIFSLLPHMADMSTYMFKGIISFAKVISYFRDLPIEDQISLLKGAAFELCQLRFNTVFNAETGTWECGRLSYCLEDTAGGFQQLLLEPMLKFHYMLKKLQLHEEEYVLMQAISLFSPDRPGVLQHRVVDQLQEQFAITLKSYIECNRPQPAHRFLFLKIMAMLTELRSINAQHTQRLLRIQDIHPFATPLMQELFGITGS
# In short: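 PXR-Luc HepG2 cells (CYP3A4 promoter-driven luciferase) were seeded in medium with 5% charcoal-stripped FBS, left 5 hr at 37 C, then exposed to compounds in DMSO for 24 hr. Luminescence was read after ONE-Glo addition.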
# [7] = molecular target: Cytochrome P450 2D6 (Homo sapiens) (UniProt P10635); assay: Cytochrome P450 Family 2 Subfamily D Member 6 (CYP2D6) small molecule antagonists: luciferase reporter qHTS assay (AID 1671196); also: nearly all actives have a fitted effect of over 50% in size; also: potency is read from the fitted curve at half-maximal effect
# Cytochrome P450 2D6 (Homo sapiens), sequence (P10635 whole entry, looked up): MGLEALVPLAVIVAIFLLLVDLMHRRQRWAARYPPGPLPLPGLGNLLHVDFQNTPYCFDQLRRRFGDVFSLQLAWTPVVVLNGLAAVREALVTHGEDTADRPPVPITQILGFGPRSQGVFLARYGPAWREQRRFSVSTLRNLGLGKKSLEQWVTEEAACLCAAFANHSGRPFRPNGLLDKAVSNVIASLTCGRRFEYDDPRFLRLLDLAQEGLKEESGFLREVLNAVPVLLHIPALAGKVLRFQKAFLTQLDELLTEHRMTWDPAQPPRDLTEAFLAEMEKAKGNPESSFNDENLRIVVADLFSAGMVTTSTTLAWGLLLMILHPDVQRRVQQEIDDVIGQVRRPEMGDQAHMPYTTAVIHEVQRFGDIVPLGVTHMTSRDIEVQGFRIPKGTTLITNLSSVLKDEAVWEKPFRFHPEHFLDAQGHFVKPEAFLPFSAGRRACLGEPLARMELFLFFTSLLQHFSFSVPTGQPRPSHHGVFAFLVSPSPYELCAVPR
# In short: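 CYP2D6 enzyme–substrate mix was held with compound for 10 min at room temperature, then NADPH regeneration solution was added and the reaction ran 1 h at room temperature. Luciferin product was detected by luminescence after 20 min with detection reagent.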
# [8] = molecular target: Cytochrome P450 2C19 (Homo sapiens) (UniProt P33261); assay: Cytochrome P450 Family 2 Subfamily C Member 19 (CYP2C19) small molecule antagonists: luciferase reporter qHTS assay (AID 1671197); also: nearly all actives have a fitted effect of over 65% in size; also: potency is read from the fitted curve at half-maximal effect
# Cytochrome P450 2C19 (Homo sapiens), sequence (P33261 whole entry, looked up): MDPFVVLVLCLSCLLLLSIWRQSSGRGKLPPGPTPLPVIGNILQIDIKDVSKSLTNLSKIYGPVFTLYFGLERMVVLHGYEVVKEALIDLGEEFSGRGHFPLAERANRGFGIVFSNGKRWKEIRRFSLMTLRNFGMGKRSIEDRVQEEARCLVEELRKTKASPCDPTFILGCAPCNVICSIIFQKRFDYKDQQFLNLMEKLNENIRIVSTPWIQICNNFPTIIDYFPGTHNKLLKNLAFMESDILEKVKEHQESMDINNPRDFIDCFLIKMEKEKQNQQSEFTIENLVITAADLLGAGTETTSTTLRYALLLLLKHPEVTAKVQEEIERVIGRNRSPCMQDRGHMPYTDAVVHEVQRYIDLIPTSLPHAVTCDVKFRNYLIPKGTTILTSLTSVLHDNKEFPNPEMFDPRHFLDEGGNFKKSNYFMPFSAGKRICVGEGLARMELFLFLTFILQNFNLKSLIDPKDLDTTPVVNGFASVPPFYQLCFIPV
# In short: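 Light output is proportional to CYP2C19 activity: proluciferin substrate is converted to luciferin, then detected by a luciferin detection reagent that also stops the 1 h, 37C NADPH-driven reaction. Ketoconazole serves as positive control.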
# [9] = molecular target: Cytochrome P450 2C9 (Homo sapiens) (UniProt P11712); assay: Cytochrome P450 Family 2 Subfamily C Member 9 (CYP2C9) small molecule antagonists: luciferase reporter qHTS assay (AID 1671198); also: nearly all actives have a fitted effect of over 50% in size; also: potency is read from the fitted curve at half-maximal effect
# Cytochrome P450 2C9 (Homo sapiens), sequence (P11712 whole entry, looked up): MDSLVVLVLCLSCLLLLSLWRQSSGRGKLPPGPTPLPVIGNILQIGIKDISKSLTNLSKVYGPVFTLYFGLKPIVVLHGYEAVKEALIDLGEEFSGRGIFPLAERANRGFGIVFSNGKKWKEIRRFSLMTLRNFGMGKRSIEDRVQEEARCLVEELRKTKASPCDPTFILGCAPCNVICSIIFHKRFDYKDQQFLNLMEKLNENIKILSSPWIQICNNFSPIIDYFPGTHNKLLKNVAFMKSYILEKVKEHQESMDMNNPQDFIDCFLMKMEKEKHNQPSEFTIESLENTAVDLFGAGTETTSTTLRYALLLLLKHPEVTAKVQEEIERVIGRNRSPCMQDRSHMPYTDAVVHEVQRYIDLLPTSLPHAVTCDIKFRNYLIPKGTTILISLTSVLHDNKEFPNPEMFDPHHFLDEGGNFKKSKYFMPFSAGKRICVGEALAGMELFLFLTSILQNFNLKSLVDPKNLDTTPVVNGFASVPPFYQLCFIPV
# In short: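 P450-Glo proluciferin substrate with CYP2C9 enzyme; 10 min RT preincubation, then NADPH regeneration 1 h at 37C; luciferin detection reagent 20 min RT, luminescence in relative luminescence units.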
# [10] = molecular target: Cytochrome P450 1A2 (Homo sapiens) (UniProt P05177); assay: Cytochrome P450 Family 1 Subfamily A Member 2 (CYP1A2) small molecule antagonists: luciferase reporter qHTS assay (AID 1671199); also: nearly all actives have a fitted effect of over 50% in size; also: potency is read from the fitted curve at half-maximal effect
# Cytochrome P450 1A2 (Homo sapiens), sequence (P05177 whole entry, looked up): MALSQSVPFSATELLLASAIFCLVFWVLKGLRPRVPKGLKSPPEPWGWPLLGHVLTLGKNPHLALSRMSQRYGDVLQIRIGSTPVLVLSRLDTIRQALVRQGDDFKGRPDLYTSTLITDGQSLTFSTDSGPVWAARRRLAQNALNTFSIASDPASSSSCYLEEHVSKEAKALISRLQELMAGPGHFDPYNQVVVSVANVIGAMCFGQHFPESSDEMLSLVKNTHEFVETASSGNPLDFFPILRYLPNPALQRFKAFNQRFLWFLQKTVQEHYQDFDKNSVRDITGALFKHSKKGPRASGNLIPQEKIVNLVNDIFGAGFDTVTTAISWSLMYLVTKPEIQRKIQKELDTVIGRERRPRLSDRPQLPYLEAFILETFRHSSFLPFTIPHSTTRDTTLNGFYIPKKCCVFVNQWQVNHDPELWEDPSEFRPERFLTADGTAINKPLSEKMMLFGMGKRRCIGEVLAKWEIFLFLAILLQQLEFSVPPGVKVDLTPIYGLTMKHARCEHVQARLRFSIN
# In short: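 Human CYP1A2 activity measured with a P450-Glo proluciferin substrate; compounds in DMSO preincubated 10 min at room temperature with enzyme-substrate mix, then NADPH regeneration system added for 1 h. Luciferin detection reagent, 20 min, luminescence read.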
# [11] = molecular target: Voltage-gated inwardly rectifying potassium channel KCNH2 (Homo sapiens) (UniProt Q12809); assay: Human Ether-a-go-go-Related Gene (hERG) channel small molecule antagonists: fluorescence cell-based qHTS assay (AID 1671200); also: nearly all actives have a fitted effect of over 50% in size; also: potency is read from the fitted curve at half-maximal effect
# Voltage-gated inwardly rectifying potassium channel KCNH2 (Homo sapiens), sequence (Q12809 whole entry, looked up): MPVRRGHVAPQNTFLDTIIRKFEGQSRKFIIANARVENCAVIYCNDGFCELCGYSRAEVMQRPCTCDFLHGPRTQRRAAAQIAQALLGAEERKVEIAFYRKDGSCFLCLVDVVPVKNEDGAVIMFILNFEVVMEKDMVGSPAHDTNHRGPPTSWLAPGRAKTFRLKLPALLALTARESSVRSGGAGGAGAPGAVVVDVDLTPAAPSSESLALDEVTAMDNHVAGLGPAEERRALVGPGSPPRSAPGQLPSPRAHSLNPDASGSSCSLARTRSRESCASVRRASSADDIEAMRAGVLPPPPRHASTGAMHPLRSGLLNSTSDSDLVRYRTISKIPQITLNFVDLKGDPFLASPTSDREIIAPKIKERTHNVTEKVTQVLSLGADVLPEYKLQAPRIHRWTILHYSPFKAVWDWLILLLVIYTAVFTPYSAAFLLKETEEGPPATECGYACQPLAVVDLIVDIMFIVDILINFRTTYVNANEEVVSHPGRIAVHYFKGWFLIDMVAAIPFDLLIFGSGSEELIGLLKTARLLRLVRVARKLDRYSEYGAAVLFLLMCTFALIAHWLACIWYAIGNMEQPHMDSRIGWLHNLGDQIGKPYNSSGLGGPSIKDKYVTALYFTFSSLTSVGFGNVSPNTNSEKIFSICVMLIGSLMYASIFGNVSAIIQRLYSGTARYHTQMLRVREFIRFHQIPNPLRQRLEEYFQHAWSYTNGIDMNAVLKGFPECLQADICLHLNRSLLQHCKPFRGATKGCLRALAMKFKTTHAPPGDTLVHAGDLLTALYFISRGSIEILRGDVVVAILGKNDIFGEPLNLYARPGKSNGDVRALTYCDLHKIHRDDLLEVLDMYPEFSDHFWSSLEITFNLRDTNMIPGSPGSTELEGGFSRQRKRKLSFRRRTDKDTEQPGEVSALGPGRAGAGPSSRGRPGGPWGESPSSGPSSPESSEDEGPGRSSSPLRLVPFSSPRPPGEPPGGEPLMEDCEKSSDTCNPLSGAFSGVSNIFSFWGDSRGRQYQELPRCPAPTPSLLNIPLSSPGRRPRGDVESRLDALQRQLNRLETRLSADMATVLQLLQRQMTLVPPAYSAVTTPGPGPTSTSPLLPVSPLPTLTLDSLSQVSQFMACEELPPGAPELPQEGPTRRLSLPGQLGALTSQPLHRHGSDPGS
# In short: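 U2OS cells expressing the channel were plated at 1000 cells/well, incubated overnight at 37 C, then loaded with FluxOR II thallium-sensitive dye for 1 h at room temperature in the dark, with a further 10 min at room temperature before stimulation.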
# [12] = molecular target: Cytochrome P450 3A4 (Homo sapiens) (UniProt P08684); assay: Cytochrome P450 Family 3 Subfamily A Member 4 (CYP3A4) small molecule antagonists: luciferase reporter qHTS assay (AID 1671201)
# Cytochrome P450 3A4 (Homo sapiens), sequence (P08684 whole entry, looked up): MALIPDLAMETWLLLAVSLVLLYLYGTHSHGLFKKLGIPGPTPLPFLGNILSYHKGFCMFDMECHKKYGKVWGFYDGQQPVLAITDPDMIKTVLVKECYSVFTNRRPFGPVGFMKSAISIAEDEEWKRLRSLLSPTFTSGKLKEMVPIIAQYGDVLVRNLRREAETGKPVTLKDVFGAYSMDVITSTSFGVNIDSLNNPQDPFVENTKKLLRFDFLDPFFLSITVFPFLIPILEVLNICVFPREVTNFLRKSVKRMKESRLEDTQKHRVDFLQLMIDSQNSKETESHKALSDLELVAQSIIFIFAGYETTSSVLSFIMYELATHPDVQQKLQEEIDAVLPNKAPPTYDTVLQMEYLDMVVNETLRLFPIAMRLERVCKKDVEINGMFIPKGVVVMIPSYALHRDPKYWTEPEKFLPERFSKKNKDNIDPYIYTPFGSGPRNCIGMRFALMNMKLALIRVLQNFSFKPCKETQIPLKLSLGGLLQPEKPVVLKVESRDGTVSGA
# In short: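 P450-Glo CYP3A4 system with proluciferin substrate; compounds preincubated 10 min RT with enzyme-substrate mix, then NADPH regeneration added for 1 h RT. Detection reagent 20 min, luminescence read as relative luminescence units.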
# [13] = molecular target: Nuclear receptor subfamily 1 group I member 2 (Rattus norvegicus) (UniProt Q9R1A7); assay: Rat pregnane X receptor (rPXR) activation by small molecules, qHTS assay (AID 1346983); conditions: rPXR luciferase reporter cells, One-Glo luminescence, 24 h; stronger effect = higher value; also: nearly all actives have a fitted effect of over 20% in size
# Nuclear receptor subfamily 1 group I member 2 (Rattus norvegicus), sequence (Q9R1A7 whole entry, looked up): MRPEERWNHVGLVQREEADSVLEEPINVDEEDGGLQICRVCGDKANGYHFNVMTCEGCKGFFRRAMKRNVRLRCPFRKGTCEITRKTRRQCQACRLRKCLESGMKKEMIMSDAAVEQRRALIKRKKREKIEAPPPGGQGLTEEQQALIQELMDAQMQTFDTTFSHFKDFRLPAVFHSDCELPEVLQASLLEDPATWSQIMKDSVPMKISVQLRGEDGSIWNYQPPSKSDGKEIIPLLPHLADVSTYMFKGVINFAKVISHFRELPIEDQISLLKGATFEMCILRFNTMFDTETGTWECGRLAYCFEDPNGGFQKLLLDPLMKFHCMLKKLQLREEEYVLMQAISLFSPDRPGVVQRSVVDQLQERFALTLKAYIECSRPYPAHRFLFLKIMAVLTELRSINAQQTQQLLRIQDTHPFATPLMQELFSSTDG
# In short: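 Cell-based rPXR activation assay: rPXR cells, 2,000 per well, rested 5hr at 37 C, then exposed to compounds in DMSO for 24 hr at 37 C. Luciferase activity read by One-Glo luminescence after 30 min at room temperature.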
# [14] = molecular target: Nuclear receptor subfamily 1 group I member 2 (Homo sapiens) (UniProt O75469); assay: Human pregnane X receptor (PXR) activation by small molecules, qHTS assay (AID 1346985); also: nearly all actives have a fitted effect of over 40% in size
# In short: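 DPX-2 cells (HepG2 co-transfected with a PXR response element and a CYP3A4-promoter luciferase construct) were seeded at 2,000 per well, rested 5 hr at 37C, then exposed to DMSO-dissolved compounds for 24 hr. Activation was read as luciferase luminescence.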
# [15] = molecular target: Nuclear receptor subfamily 1 group I member 2 (Homo sapiens) (UniProt O75469); assay: CYP3A4 induction through human pregnane X receptor (PXR) by small molecules, qHTS assay (AID 1346984); also: nearly all actives have a fitted effect of over 40% in size
# In short: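 DPX-2 cells (HepG2 co-transfected with PXR and CYP3A4 promoter-luciferase) treated with compounds 24 h at 37C; luciferin-IPA CYP3A4 substrate 3uM final added for 3 h, then One-Glo; luminescence read. qHTS format.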
Compound,Potency [1],Potency [2],Potency [3],Potency [4],Potency [5],Potency [6],Potency [7],Potency [8],Potency [9],Potency [10],Potency [11],Potency [12],max activation [13],Potency [14],Potency [15]
O=C(Oc1ccccc1)c1ccccc1O,inactive,inactive,inactive,inactive,inactive,inactive,inactive,inactive,35.6 µM (active) and 24.5 µM (active),35.7 µM (active) and 35.6 µM (active) and 28.8 µM (active),inactive,inactive,–,–,–
CC(C(O)c1ccc(O)cc1)N1CCC(Cc2ccccc2)CC1 (stereo unspecified),inactive,inactive,inactive,inactive,inactive,inactive,–,–,inactive,inactive,6.01 µM (active),inactive,-2.92% (inactive),inactive,–
N[C@@H]1CONC1=O,inactive,inactive,inactive,inactive,inactive,inactive,inactive,inactive,inactive,inactive,inactive,inactive,-2.48% (inactive),inactive,inactive
CCC(CO)(CO)COCC(CC)(CO)CO,inactive,inactive,inactive,inactive,inactive,inactive,inactive,inactive,–,inactive,inactive,inactive,–,–,–
CO[Si](OC)(OC)c1ccccc1,inactive,inactive,inactive,inactive,inactive,inactive,inactive,inactive,inactive,–,inactive,–,–,–,–
O=C(O)Cn1cnnn1,inactive,inactive,inactive,inactive,inactive,inactive,inactive,inactive,inactive,inactive,inactive,inactive,–,–,–
O=C(O)CP(=O)(O)O,inactive,inactive,inactive,inactive,inactive,inactive,inactive,inactive,inactive,–,inactive,inactive,–,–,–
Oc1c(Cl)cc(Cl)c(Cl)c1Cc1c(O)c(Cl)cc(Cl)c1Cl,2.72 µM (active) and 1.72 µM (active) and 6.68 µM (active),inactive,6.09 µM (active) and 15.4 µM (active) and 8.41 µM (active),inactive,–,–,inactive,70.8 µM (active) and 79.6 µM (active) and inactive,2 µM (active) and 3.56 µM (active) and 1.74 µM (active),inactive,inactive,inactive,-22.6% (inactive),–,–
Cc1c(O)cccc1C(=O)N[C@@H](CSc1ccccc1)[C@H](O)CN1C[C@H]2CCCC[C@H]2C[C@H]1C(=O)NC(C)(C)C,16.8 µM (active) and 13.3 µM (active),66.8 µM (active),5.95 µM (active) and 10.6 µM (active),inactive,11.9 µM (active) and 13.3 µM (active),–,8.71 µM (active) and 15.5 µM (active),9.77 µM (active),19.5 µM (active) and 24.5 µM (active),inactive,inactive,–,–,–,–
CCCCC(CC)COC(=O)CC(C(=O)OCC(CC)CCCC)S(=O)(=O)O (stereo unspecified),70.8 µM (active) and 61.1 µM (active),inactive,52.4 µM (active),inactive,–,5.88 µM (active) and 3.06 µM (active),inactive and 17.8 µM (active),–,15.3 µM (active) and 12.6 µM (active),63.3 µM (active),inactive,–,–,–,–
NC12CC3CC(CC(C3)C1)C2,inactive,inactive,inactive,inactive,inactive,–,–,–,–,–,inactive,–,–,–,–
NCCO,inactive,inactive,inactive,inactive,inactive,27.3 µM (active),inactive and 5.03 µM (active),inactive and 11.2 µM (active),inactive and 31.7 µM (active),9.47 µM (active),inactive,inactive,–,–,–
CC[C@H]1CN2CCc3cc(OC)c(OC)cc3[C@@H]2C[C@@H]1C[C@H]1NCCc2cc(OC)c(OC)cc21,24.4 nM (active) and 10.6 nM (active),–,27.4 nM (active) and 13.3 nM (active),30.7 µM (active) and inactive,48.7 nM (active) and 16.8 nM (active),19.4 nM (active) and 8.4 nM (active),40.1 µM (active),–,inactive,inactive,–,–,-15.9% (inactive),inactive,inactive
CC(N)=O,inactive,inactive,inactive,inactive,inactive,inactive,inactive,inactive,–,–,inactive,inactive,–,–,–
CC(=O)Nc1ccc(C(=O)CCl)cc1,inactive and 61.1 µM (active),inactive,54.8 µM (active) and 17.2 µM (active),inactive,inactive,21.8 µM (active) and 24.3 µM (active),–,inactive and 79.6 µM (active),63.3 µM (active),31.7 µM (active),inactive,inactive,–,–,–
CC(=O)OCC1=C(C(=O)O)N2C(=O)[C@@H](NC(=O)Cc3cccs3)[C@H]2SC1,inactive,–,inactive,inactive,inactive,inactive,inactive,inactive,–,inactive,inactive,inactive,-1.19% (inactive),inactive,inactive
CN(C)c1ccc(C(=C2C=CC(=[N+](C)C)C=C2)c2ccccc2)cc1,2.37 µM (active) [middle of 4 runs],–,596 nM (active) [middle of 4 runs],5.96 µM (active) and 3.35 µM (active),19.3 µM (active) and 13.3 µM (active) and 23.7 µM (active),1.72 µM (active) and 2.11 µM (active) and 1.33 µM (active),7.97 µM (active) and 13.8 µM (active) and 15.5 µM (active),–,–,15.9 µM (active) and 13.8 µM (active),4.25 µM (active) [middle of 4 runs],–,11.8% (inactive),inactive,–

# — PubChem BioAssay (Tox21)
